# 15-hLO inh – inhibitors of human 15-lipoxygenase (ALOX15). purified 15hLO-1, xylenol orange hydroperoxide absorbance. 74,000 compounds, 1.4% hits. Potency, µM (titrated, usually from 57.1 µM), inactives show top-dose activity change, negative = inhibition, usual class: inhibitors. AID 887. P16050; further: on the % scale 0 is the no-effect control and ±100 the full control effect; nearly all actives have a fitted effect of over 55% in size
# Target sequence (P16050 whole entry, looked up): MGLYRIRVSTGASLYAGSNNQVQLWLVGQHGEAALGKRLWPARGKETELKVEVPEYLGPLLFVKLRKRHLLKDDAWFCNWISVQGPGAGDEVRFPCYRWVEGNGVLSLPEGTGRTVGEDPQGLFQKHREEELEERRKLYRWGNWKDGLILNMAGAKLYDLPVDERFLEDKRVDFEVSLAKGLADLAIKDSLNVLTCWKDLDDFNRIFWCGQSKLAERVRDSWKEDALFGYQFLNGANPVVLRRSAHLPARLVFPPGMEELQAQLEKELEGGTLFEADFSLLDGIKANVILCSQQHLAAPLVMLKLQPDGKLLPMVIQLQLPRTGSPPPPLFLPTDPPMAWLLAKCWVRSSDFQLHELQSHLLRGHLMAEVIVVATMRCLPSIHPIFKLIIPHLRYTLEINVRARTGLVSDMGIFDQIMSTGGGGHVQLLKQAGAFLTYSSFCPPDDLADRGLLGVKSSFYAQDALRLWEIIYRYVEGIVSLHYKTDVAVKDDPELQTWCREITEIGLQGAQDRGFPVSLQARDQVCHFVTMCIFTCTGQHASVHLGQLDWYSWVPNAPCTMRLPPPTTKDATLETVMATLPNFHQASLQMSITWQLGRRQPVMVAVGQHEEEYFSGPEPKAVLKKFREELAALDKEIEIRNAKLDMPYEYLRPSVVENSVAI
#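 Hydroperoxide formed from arachidonic acid (50 uM) by purified human 15hLO-1 (40 nM) oxidizes ferrous iron, and the ferric-xylenol orange complex is read at 573 versus 405 nm. Compounds were preincubated 15 min; reaction ran 6 min at room temperature.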
# CRE Fsk mod – alters forskolin-stimulated CRE reporter signaling in CHO cells; CHO CRE-bla reporter (cAMP response element driving beta-lactamase), forskolin EC10, beta-lactamase ratio; Potency, µM (titrated, usually from 38.2 µM), inactives show top-dose activity change, negative = inhibition, hits mostly activators; 71,000 compounds, 2.5% hits; active means well fitted activation curve with a large enough effect in the signal ratio, with a control signal flat, not every such curve was filed as active; inconclusive means small, poorly fitted or top-dose-only effect, or effect the other way, or a change in a side signal; the % refers to the signal ratio; further: % of control where 0% means no effect
#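 Forskolin analogue NKH 477 at EC10 stimulated CRE-driven beta-lactamase in CHO cells alongside compound dilution series. Beta-lactamase was measured with CCF4, excitation 405 nm, emission ratio 460/530 nm.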
# 15-hLO-2 inh – inhibitors of human 15-lipoxygenase 2 (ALOX15B); Potency, µM (series often up to 57.1 µM), inactives show at the highest dose activity change, negative = inhibition, usual class: inhibitors; O15296; purified 15hLO-2, xylenol orange hydroperoxide absorbance; 110,000 compounds, 0.56% hits; further: on the % scale 0 is the no-effect control and ±100 the full control effect; nearly all actives have a fitted effect of over 60% in size
#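 Screening format was qHTS against 50 nM purified 15hLO-2 in Hepes pH 7.5 with detergent. Activity follows hydroperoxide formation from 45 uM arachidonic acid, measured as 573:405 nm absorbance ratio of the ferric-xylenol orange complex.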
# ERK AVP inh – vasopressin-driven ERK pathway inhibition; 72,000 compounds, 0.99% hits; Potency, µM (highest dose often 57.5 µM), without a hit: at the highest dose activity, negative = inhibition, hits mostly inhibitors; HEK293-V1b, vasopressin-stimulated pERK AlphaScreen; AID 995; further: on the % scale 0 is the no-effect control and ±100 the full control effect; nearly all actives have a fitted effect of over 55% in size
#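 qHTS, compounds titrated on V1b-expressing HEK293 cells. Preincubation 30 min at 37C, vasopressin 25 nM for 5 min, lysis 10 min, bead incubation 5 hr at room temperature.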
# An asterisk follows results filed as active; ? = inconclusive; . = no result shown; ! = a repeat was not active; [ ] = dose if it differs, or a comment. A selection: hits, their analogues and other compounds. The true share with any hit is near 3.2%. Unless noted, the call rests on the fitted dose curve; in most records, active means well fitted inhibition curve with a large enough effect; inconclusive means small, poorly fitted or top-dose-only effect; inactive means no such curve, though single readings can be large or run the other way. Potency means the concentration at half of the fitted maximal effect.
SMILES,15-hLO inh,CRE Fsk mod,15-hLO-2 inh,ERK AVP inh
N#Cc1c(-c2ccncc2)c2c([nH]c1=S)CCCC2,.,.,-23%,.
COc1ccc(-c2nn(C)c3sc(C(=O)NCc4ccco4)cc23)cc1OC,-17%,?,-19%,20%
COc1cccc(-c2cncnc2NCc2cccs2)c1,?,-4%,21%,10µM*
COc1ccc(-c2ccc3c(n2)CCCN3C[C@H](O)CN2CCCc3nc(C)c(C)cc32)cc1,19%[11.4 µM],.,.,0%[11.5 µM]
COC(=O)[C@@H]1C[C@@H]2CC[C@@H](O)C[C@@H]2N1CC1CCCCC1,.,.,-10%,20%
COc1cc2c(c(OC)c1)C(c1cccc(OC)c1OC)CC(=O)N2 (configuration not stated),-8%,3%,.,-28%
COc1ccc(C(=O)N2CCC3(CCN(CC(C)C)CC3)CC2)cc1,5%,-7%,-1%,31%
CN(C)c1ccc(C(=C2C=CC(=[N+](C)C)C=C2)c2ccccc2)cc1,32µM*!,?,5µM*,13µM*
CCCS(=O)(=O)N1CCc2cc(OC)c(OC)cc2C1,-8%,?,-8%,-3%
CN(C)c1ccc(N=c2sc3ccccc3n2C)cc1,.,.,7.9µM*,.
O=C(Oc1ccnc2cc(Cl)ccc12)N1CCCCCC1,-1%,17%,11%,?
CC1(C)Cc2[nH]c(=S)c(C#N)cc2CO1,.,.,16µM*,.
CCCCCn1c(=NC(C)=O)c(C#N)cc2c(=O)n3cccc(C)c3nc21,-24%,4µM*,.,-7%
Cc1onc(-c2ccccc2Cl)c1C(=O)OCC(=O)N1CCCc2ccccc21,20µM*,14%,-2%,54%
COC(=O)[C@@]1(C)C=C[C@@H](Cc2ccccc2)N1C,-8%,-20%,3%,3%
Cc1ccc(-c2n[nH]c(=S)n2/N=C/C=C/c2ccccc2[N+](=O)[O-])cc1,.,.,13µM*,.
COc1cc(CNc2ccc(C)c(C)c2)cc(OC)c1OC,10µM*,6%,?,40µM*
O=C1CC2(CCCC2)CC(=O)N1CCCCNC[C@H]1COc2ccccc2O1,7%[25.6 µM],-28%,30%,18%
COc1ccc(S(=O)(=O)NCc2ccco2)cc1-c1nnc2c3ccccc3c(C)nn12,-1%,5µM*,0%,?
Nc1nc2c(cnn2CCc2ccccc2)c2nc(-c3ccco3)nn12,20µM*,.,-17%,-15%
COC(=O)c1cc(-c2ccc(OC)c(OC)c2)on1,-4%,?,-2%,7.9µM*
Cc1cc(O)ccc1Nc1nc2ccccc2nc1Nc1ccc(O)cc1C,16µM*,3%,-26%,10%
Cc1ccc(CNC(=O)CS(=O)Cc2nc(-c3ccccc3C)oc2C)cc1 (configuration not stated),1%,-9%,3%,6%
Cc1cc(NC2CCCCC2)nc(-c2ccccc2O)n1,.,.,5%,.
CCN(CC)CCCNc1oc(-c2ccc(OC)c(OC)c2)nc1C#N,-13%,14%,18%,-8%
SMILES,15-hLO inh,CRE Fsk mod,15-hLO-2 inh,ERK AVP inh
C[C@@H](NCc1cc(Br)cc2[nH]c(=O)c(=O)[nH]c12)P(=O)(O)O,-8%[25.6 µM],-9%,17%,11%
COc1cc2c(cc1OC)-c1cc(NC3CC3)nc(=O)n1CC2,2%,10µM*,2%,?
COC(=O)c1ccc2ncccc2c1,7.9µM*,?,-5%,2%
Cc1nn(-c2ccccc2)c2sc(C(=O)N3CCc4ccccc4C3)cc12,-15%,4µM*,-1%,-11%
COc1ccc(C2CC(=O)N3CN(c4ccc(C)c(Cl)c4)CSC3=C2C#N)cc1 (configuration not stated),?,-3%,16µM*,-2%
CC(=O)N1CCC2(CCCN(Cc3nccs3)C2)CC1,-2%,-23%,-2%,16%
COCc1cc(CN2CCCC2)c(O)c2ncccc12,2.5µM*,2%,43%,-21%
CN1CCc2nc(NC(=O)c3cccc(S(=O)(=O)N4CCc5ccccc54)c3)sc2C1,16µM*,?,39%,3%
O=C(CSc1nnc(Nc2ccccc2F)s1)NCc1ccco1,-29%,-4%,1%,?
N#Cc1ccc(CN2CC[C@@]3(CCCN(C(=O)c4cnccn4)C3)C2)cc1,-1%,3%,5%,0%
COc1ccc(-n2c(=O)c(-c3cn(C)c4ccccc34)nc3cnc(N4CCOCC4)nc32)cc1,-3%,-2%,-6%,-24%
Cc1ccc(-c2c3c([nH]c(=S)c2C#N)CCCC3)o1,10µM*,10%,?,-13%

# Source: PubChem (National Center for Advancing Translational Sciences (NCATS))
